Assay outcomes: PubChem, National Center for Advancing Translational Sciences (NCATS)
Most compounds without a hit are left out; they make up all but 10% or so of the library.
ALDH1A1 inh: blocks purified human ALDH1A1 activity; P00352; Purified ALDH1A1, NADH fluorescence, propionaldehyde substrate; Potency, µM (series often up to 75.3 µM), for the others: top-dose activity, negative = inhibition, usual class: inhibitors; 220,000 compounds, 7.3% hits; AID 1030;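 further: potency means the concentration at half of the fitted maximal effect; plate controls were no enzyme wells and a reference inhibitor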
Target sequence (P00352 whole entry, looked up): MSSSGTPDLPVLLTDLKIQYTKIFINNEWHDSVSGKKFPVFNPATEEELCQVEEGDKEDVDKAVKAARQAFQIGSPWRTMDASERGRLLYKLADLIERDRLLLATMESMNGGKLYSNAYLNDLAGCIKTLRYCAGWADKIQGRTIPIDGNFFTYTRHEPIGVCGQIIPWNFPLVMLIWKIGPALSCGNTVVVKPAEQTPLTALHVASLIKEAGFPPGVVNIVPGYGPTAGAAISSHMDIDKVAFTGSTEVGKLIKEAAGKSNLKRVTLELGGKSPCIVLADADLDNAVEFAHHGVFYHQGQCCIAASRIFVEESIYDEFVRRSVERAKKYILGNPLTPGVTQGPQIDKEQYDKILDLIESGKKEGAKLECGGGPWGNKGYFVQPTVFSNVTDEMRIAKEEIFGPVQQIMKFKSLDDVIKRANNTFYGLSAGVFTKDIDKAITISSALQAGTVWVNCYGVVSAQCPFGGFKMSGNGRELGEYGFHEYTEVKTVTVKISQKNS
Lamin A splicing: LMNA splicing modulation; AID 1487; 200,000 compounds, 0.01% hits; HeLa LMNA splicing GFP/RFP minigene ratio, 48 h; Potency, µM (doses to about 46.1 µM), for the others: at the top dose ratio change, negative = inhibition, usual class: inhibitors; active means well fitted inhibition curve with a large enough effect in the signal ratio, with a control signal flat, not every such curve was filed as active; inconclusive means small, poorly fitted or top-dose-only effect, or effect the other way, or a change in a side signal; the % refers to the signal ratio; further: potency means the concentration at half of the fitted maximal effect
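Read-out is the ratio of GFP to DsRed2 object intensity, acquired by 488 nm laser-scanning cytometry on HeLa lamin A-EGFP minigene reporter cells. Compound incubation 48 hrs at 37 °C in Opti-MEM with 2% FBS; DMSO 0.5% final.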
PNC inhibitor: inhibitors of perinucleolar compartment assembly; PC3M PTB-GFP, PNC prevalence imaging, 16 h; stronger effect = lower value; activity change (PNC), negative = inhibition, % at 10 µM; 140,000 compounds, 3.1% hits; AID 2417;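 active means readout at or below -70, meaning at least 70% loss of cells showing the perinucleolar compartment, a nuclear body marking cancer cells; inconclusive means readout between -30 and a set limit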;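 further: plate controls were DMSO wells for no effect and camptothecin positive control wells for full effect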
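Compounds are pinned in duplicate onto adhered PC3M cells stably expressing GFP-tagged PTB and incubated 16 h at 37 C. Cells are then fixed, nuclei stained with Hoechst, and PNC-positive cells counted.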
12-hLO inh: blocks human 12-lipoxygenase activity | 150,000 compounds, 0.12% hits | Potency, µM (titrated, usually from 57.1 µM), for the others: top-dose activity change, negative = inhibition, hits mostly inhibitors | purified 12-hLO, xylenol orange hydroperoxide absorbance | P18054; active means well fitted inhibition curve with a large enough effect; inconclusive means small, poorly fitted or top-dose-only effect; further: potency means the concentration at half of the fitted maximal effect; nearly all actives have a fitted effect of over 55% in size
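Purified human 12hLO (150 nM final) was preincubated with compounds for 15 min at room temperature in 25 mM Hepes pH 7.0, 0.01% Triton X-100, then reacted with 40 uM arachidonic acid for 30 min. Hydroperoxide was detected with ferrous iron/xylenol orange.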
HPGD inh: inhibitors of human 15-hydroxyprostaglandin dehydrogenase (HPGD). P15428. purified HPGD, NADH fluorescence kinetic, PGE2 substrate. Potency, µM, without a hit: at the top dose activity change, negative = inhibition, hits mostly inhibitors. 150,000 compounds, 4.3% hits. AID 894; further: potency means the concentration at half of the fitted maximal effect
Target sequence (P15428 whole entry, looked up): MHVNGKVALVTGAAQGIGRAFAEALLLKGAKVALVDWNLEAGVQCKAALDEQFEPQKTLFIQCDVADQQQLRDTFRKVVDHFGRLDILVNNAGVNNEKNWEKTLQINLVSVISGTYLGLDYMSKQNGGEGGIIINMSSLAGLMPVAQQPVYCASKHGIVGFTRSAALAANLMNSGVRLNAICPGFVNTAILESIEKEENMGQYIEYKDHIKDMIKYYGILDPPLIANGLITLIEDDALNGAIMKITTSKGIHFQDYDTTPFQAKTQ
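NADH formation kinetics: reaction with 30 uM PGE2 and 1 mM NAD+ (final), 20 nM enzyme, Tris-HCl pH 8 with Tween 20, after 15 min compound preincubation at room temperature. Fluorescence change, last versus first of five reads.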
An asterisk follows results filed as active; ? = inconclusive; / = not tested or not shown; [ ] = remark or other dose. Unless noted, the call rests on the fitted dose curve; in most records, active means well fitted inhibition curve with a large enough effect (not every such curve was filed as active); inconclusive means small, poorly fitted or top-dose-only effect, or another doubt; inactive means no such curve, though single readings can be large or run the other way. Unless noted, on the % scale 0 is the no-effect control and ±100 the full control effect.

SMILES	ALDH1A1 inh	Lamin A splicing	PNC inhibitor	12-hLO inh	HPGD inh
CCCCc1nc2c(c3c1C[C@H](C)OC3)CN(S(=O)(=O)c1ccc(NC(C)=O)cc1)CC2	5.5%[13.5 µM]	?	/	3.5%[11.4 µM]	-2.0%
CC(=Nc1ccccc1)C1=C(O)CC(C)(C)CC1=O	3.1%	/	/	/	/
O=C(O)/C=C\C(=O)Nc1ccccn1	13.8%[13.5 µM]	/	/	-2.8%[11.4 µM]	-19.7%
Cc1ccccc1-c1cc2c(nn1)-c1ccccc1C2=O	25.1µM*	?	18.8	-21.1%	?
O=C(c1noc2c1CCc1ccccc1-2)N1CCOCC1	-13.7%	-11.5%	-13.6	5.3%	-22.6%
CCc1ccc(S(=O)(=O)/N=C2/C=C(Sc3ncn[nH]3)C(=O)c3ccccc32)cc1	5.01µM*	?	-123.3*	?	1.58µM*
CC(C)(C)OC(=O)N1CCC[C@H]1c1nnc(SCc2ccccc2Cl)o1	-7.8%	-7.9%	-113.7*	1.5%	-11.1%
CCN(CC(=O)NCc1cccs1)c1ccc(S(=O)(=O)N2CCCC2)cn1	2.51µM*	-8.8%[46 µM]	/	/	/
O=C(NCc1ccc2c(c1)OCO2)c1ccc(N2CCCCCC2)c([N+](=O)[O-])c1	10µM*	?	-5.5	-1.7%	14.1µM*
COc1ccc(Oc2ncc3ncc(=O)n(Cc4cccc(OC)c4)c3n2)cc1	-5.2%	/	/	-10.4%	17.8µM*
O=C(CN1CCCC1)Nc1ccc(F)cc1	25.1µM*	/	/	/	/
Cc1ccc(S(=O)(=O)c2cn(C)c3cc(N4CCCCCC4)c(F)cc3c2=O)cc1	/	16.2%[46 µM]	/	/	/
O=C(COC(=O)Cc1cn2ccsc2n1)NCc1ccc2c(c1)OCO2	?	-3.1%	14.5	-8.7%	14.1µM*
Cc1ccc(F)cc1NC(=O)Cn1c(=O)nc(-c2ccccc2F)c2cc(Cl)ccc21	/	-2.3%[46 µM]	/	/	/
Cc1ccc(-c2cc(C(=O)OCC(=O)Nc3cc(C)on3)c3ccccc3n2)c(C)c1	-0.2%	6.3%	-82.4*	-0.5%	-6.4%
O=C(O)[C@@H]1[C@@H](C(=O)NCc2cccnc2)[C@@H]2C=C[C@@H]1O2	2.9%[13.5 µM]	/	/	-2.8%[11.4 µM]	-12.7%
O=S(=O)(Nc1ccc(-c2ccc(N3CCCC3)nn2)cc1)c1ccc(Cl)cc1	/	23.7%[46 µM]	/	/	/
CCCCNc1nc(C)nc2c1nc(-c1ccccc1)n2CCN(C)C	?	/	/	-4.5%	?
O=C(Nc1ccccc1)Nc1nnc(SCc2ccc(Cl)cc2)s1	10.9%	4.1%	-17.7	-2.6%	0.6%
CCCSc1nc2c(cnn2-c2ccc(C)c(C)c2)c(=O)[nH]1	4.2%	-0.8%	-95.3*	-6.1%	-0.8%
CCOC(=O)CSC1=C(C#N)C(c2ccc(C)s2)CC(=O)N1 (stereo unspecified)	9.8%	?	-87.8*	2.3%	-8.6%
O=C(CCN1C(=O)C2C3C=CC(C3)C2C1=O)N1CC(=O)N(CCc2ccccc2)C(=O)C1 (stereo unspecified)	?	-8.5%	15.4	-3.1%	2.8%
C=CCN1C(=O)/C(=N/n2cnnc2)c2ccccc21	0.0631µM*	?	-4.2	-11.2%	-5.6%
Cc1ccc(S(=O)(=O)NC2CCCCC2)cc1	?	/	/	-0.3%	-8.0%
COc1ccccc1CN1CC[C@@]2(CCCN(C(=O)c3cccc(F)c3)C2)C1	?	/	/	-1.4%	-5.4%
SMILES	ALDH1A1 inh	Lamin A splicing	PNC inhibitor	12-hLO inh	HPGD inh
O=C(NCCc1c[nH]c2ccccc12)C1CCC(Cn2c(=S)[nH]c3ccccc3c2=O)CC1 (stereo unspecified)	8.2%	-16.8%	24.9	-29.4%	-12.8%
COC(=O)c1ccc(Cn2nc(C)c(Cl)c2C)o1	28.2µM*	12.7%	10.8	0.4%	-16.3%
CCc1nc2ccccc2c(C(=O)OCC(=O)C(C)(C)C)c1C	-5.9%	/	/	/	/
Cc1cccc(C(=O)Nc2ccc(C(=O)OCc3cc(=O)n4c5c(sc4n3)CCCC5)cc2)c1	/	-13.2%[46 µM]	/	/	/
Cc1onc(-c2c(F)cccc2Cl)c1C(=O)N1CCOC12CCCCC2	-3.3%	/	/	/	/
CC(=O)C1=C(S(=O)(=O)c2ccc(C)cc2)CS(=O)(=O)C1	1.26µM*	?	/	/	/
Cc1cc(S(=O)(=O)N2CCCC2)c(C)s1	7.94µM*	5.3%	?	-2.7%	/
Cc1cccc(C)c1NC(=O)CN1CCN(CCCC(c2ccc(F)cc2)c2ccc(F)cc2)CC1	3.6%[20.9 µM]	?	/	-3.1%[25.6 µM]	-3.4%
CCCCCCCCC(=O)N/N=C(\C)c1ccco1	4.5%	2.5%	-6.3	5.4%	-7.4%
Fc1cccc(NC(=S)Nc2cccnc2)c1	-9.2%	-11.2%[46 µM]	/	/	/
COc1ccc(-c2csc(N3CCN(C(=O)c4ccco4)CC3)n2)cc1	28.2µM*	?	-28.4	-4.0%	-16.4%
CCOC(=O)N1CCN(C(=O)CSc2nc(-c3cccc(C)c3)ns2)CC1	?	?	-5.3	-6.0%	?
CC(=O)Nc1ccc(S(=O)(=O)Oc2ccc(/C=C3\SC(N)=NC3=O)cc2)cc1	-6.8%	/	/	/	/
Cc1cccc(-n2c(SCC(=O)Nc3nnc(C)s3)nnc2-c2ccoc2C)c1	?	23.2%	20.1	-13.2%	-3.6%
O=C(c1ccccc1)c1nc2ccccc2[nH]c1=O	2.9%	9.8%	-27.1	-2.8%	25.1µM*
COc1ccc(S(=O)(=O)N2CCCN(CC(=O)Nc3ccc4c(c3)OCO4)CC2)cc1	?	3.7%	47.3	-3.6%	-4.5%
COc1ccc(C(=O)Nc2ccc(C(=O)OCc3cc(=O)n4nc(C5CC5)sc4n3)cc2)cc1	/	4.1%[46 µM]	/	/	/
Cc1ccc(NC(=O)c2cc3c(=O)n(Cc4ccco4)ccc3nc2C)cc1C	/	-6.7%[46 µM]	/	/	/
CCOC(=O)C1=C(C)C(c2ccc(OC)cc2)NC(=S)N1 (stereo unspecified)	2.24µM*	-1.7%	?	-5.9%	-8.9%
COc1ccc(S(=O)(=O)N(CC(=O)N2CCN(c3ccccc3)CC2)c2ccccc2)cc1	-25.7%	?	-112.1*	-4.5%	-15.7%
COc1ccc(CC(=O)NNc2ncnc3c2cnn3Cc2ccccc2)cc1OC	10µM*	/	/	/	/
O=C(CCC1CCCCC1)Nc1ccccc1O	?	-11.5%	5.3	-2.1%	20µM*
Cn1c(=O)cc(OCCCC(=O)NC2CCCC2)c2ccccc21	2.8%	?	-13.3	-4.3%	14.1µM*
O=CNCCCc1nc2ccccc2n1Cc1ccccc1	22.4µM*	14.4%	?	-0.6%	-6.2%
Cc1cccc(OCc2n[nH]c(=S)o2)c1	?	1.0%	-81.7*	-6.1%	-4.5%
SMILES	ALDH1A1 inh	Lamin A splicing	PNC inhibitor	12-hLO inh	HPGD inh
CCCSC1=N/C(=C\c2ccsc2)C(=O)S1	-0.3%	-5.1%	15.9	-13.1%	-5.0%
CCc1nn(CC(=O)Nc2ccc(Br)c(C)c2)c(=N)s1	11.2µM*	/	/	/	/
O=C(Nc1ccc(S(=O)(=O)Nc2nccs2)cc1)c1ccc(S(=O)(=O)N2CCOCC2)cc1	?	-11.2%	?	1.0%	2.2%
COC(=O)c1cc(NC(=O)Cc2ccc(OC)cc2)cc(C(=O)OC)c1	0.891µM*	4.2%	-9.3	3.3%	-15.4%
Cc1ccc(C(=O)OCC(=O)c2ccc(Cl)s2)s1	?	-8.2%	10.1	-3.6%	15.8µM*
O=C(O)c1ccccc1C(=O)NNc1ccc(Cl)cc1Cl	25.1µM*	?	/	/	/
CCCn1c(N2CCN(CC(=O)c3c(C)n(C)c4ccccc34)CC2)nc2c1c(=O)[nH]c(=O)n2C	?	-8.8%	-23.5	7.4%	-3.3%
COc1ccccc1-c1noc(-c2ccco2)n1	-6.5%	8.6%	-117.7*	-0.9%	-5.4%
CCCn1c2ccccc2c2cnn(CC(=O)NCc3ccc(OC)cc3)c(=O)c21	/	20.7%[46 µM]	/	/	/
